According to PubChem BioAssay (NCATS):
Values joined by “and” are separate entries in the source; they are usually repeats but may differ in a detail not shown here. Identical values can stand only once. Inconclusive results are not listed. A number with no mark means an inactive call. Active and inactive are the calls of the source. Calls follow the shape of the dose curve; as a rule, active = well fitted inhibition curve with a large enough effect in the repeat runs; inconclusive = weak or mixed curves; inactive = no such curve, though single readings can be large or run the other way.
% is scaled to controls: 0 for no effect and ±100 for the full control effect; potency is read from the fitted curve at half-maximal effect.

These molecules were tested against Cytochrome P450 2C9 (Homo sapiens) (UniProt P11712) (assay: Cytochrome P450 family 2 subfamily C member 9 (CYP2C9) small molecule antagonists: luciferase biochemical (cell-free) qHTS assay (AID 1645842; also: nearly all actives have a fitted effect of over 55% in size)). Settings: P450-Glo CYP2C9 enzyme assay, luciferin luminescence; series mostly up to 57.4 µM; activity change, negative = inhibition: at the top concentration.
Cytochrome P450 2C9 (Homo sapiens), sequence (P11712 whole entry, looked up): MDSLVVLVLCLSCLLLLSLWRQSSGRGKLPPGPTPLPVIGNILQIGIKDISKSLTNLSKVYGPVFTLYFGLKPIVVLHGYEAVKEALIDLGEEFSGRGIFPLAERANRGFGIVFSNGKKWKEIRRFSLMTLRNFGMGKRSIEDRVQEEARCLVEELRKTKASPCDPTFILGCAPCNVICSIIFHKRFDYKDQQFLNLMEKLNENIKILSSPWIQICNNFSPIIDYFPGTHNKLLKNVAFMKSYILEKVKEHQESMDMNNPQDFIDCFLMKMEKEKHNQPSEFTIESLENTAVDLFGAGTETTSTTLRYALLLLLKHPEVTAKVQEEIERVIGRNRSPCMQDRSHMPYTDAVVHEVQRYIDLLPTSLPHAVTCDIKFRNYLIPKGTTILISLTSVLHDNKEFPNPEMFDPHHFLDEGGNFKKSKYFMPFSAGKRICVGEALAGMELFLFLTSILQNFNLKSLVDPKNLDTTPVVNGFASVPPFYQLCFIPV
In short: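 P450-Glo CYP2C9 system: proluciferin substrate with enzyme in mix containing 0.4% BSA, 10 min at room temperature, then NADPH regeneration solution added and incubated 1 h at 37C. Detection reagent stopped reaction; luminescence read after 20 min as RLU.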
With CCN(CC)C(=S)SSC(=S)N(CC)CC the Potency was 7.7 µM (active) and 7.76 µM (active).
For Nc1nc(N)c(N=O)c(OCC2CCCCC2)n1, the “activity change, negative = inhibition” value was -13.7%.
For NC(=NCc1ccccc1)NC(=O)c1nc(Cl)c(N)nc1N, the “activity change, negative = inhibition” value was -6.95%.
With CC1(C)NC(=O)N(c2ccc([N+](=O)[O-])c(C(F)(F)F)c2)C1=O the Potency was 7.76 µM (active) and 6.01 µM (active).
With O=C(c1ccccc1)c1ccc2n1CCC2C(=O)O (stereo not given) the “activity change, negative = inhibition” value was -7.71%.
For c1cnc2cc3c(cc2n1)C1CNCC3C1, the “activity change, negative = inhibition” value was -1.97%.
In the case of O=C(O)c1cc(=O)c2c(OCC(O)COc3cccc4oc(C(=O)O)cc(=O)c34)cccc2o1, the “activity change, negative = inhibition” value is reported as 8.46%.
For NNc1nncc2ccccc12, the “activity change, negative = inhibition” value was 3.11% [at 23.9 µM].
For CNC[C@H](O)c1ccc(O)c(O)c1, the “activity change, negative = inhibition” value was 0.551% [at 23.9 µM].
In the case of Cc1c(OCC(F)(F)F)ccnc1CS(=O)c1nc2ccccc2[nH]1 (stereo not given), the Potency is reported as 15.5 µM (active) and 13.5 µM (active).
